Assay results reported in PubChem BioAssay (NCI).
Compounds without any hit were thinned out: in the full panel of roughly 83,000, 20% have a hit.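 Assay: single dose, 48 h. Readout: percent growth (0 = no net growth; negative = cell death). Active: <10.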 Activity calls are given as the source filed them.

Legend:
Test in all cases: NCI-60 one-dose screen, 48 h (100 = growth as untreated, 0 = no growth, -100 = all killed)
Conditions in all cases: 10 µM unless noted
[1] = tested on: SR leukemia
[2] = tested on: RPMI-8226 leukemia
[3] = tested on: OVCAR-8 ovarian
[4] = tested on: OVCAR-5 ovarian
[5] = tested on: OVCAR-4 ovarian
[6] = tested on: SK-OV-3 ovarian
[7] = tested on: IGROV1 ovarian
[8] = tested on: OVCAR-3 ovarian
[9] = tested on: HS 578T breast
[10] = tested on: NCI/ADR-RES ovarian
[11] = tested on: T-47D breast
[12] = tested on: MDA-MB-435 melanoma
[13] = tested on: SW-620 colon
[14] = tested on: MCF7 breast
[15] = tested on: HCT-116 colon
[16] = tested on: HCC-2998 colon
[17] = tested on: KM12 colon
[18] = tested on: BT-549 breast

Measured: growth

O=[N+]([O-])c1cccc2cc(S(=O)(=O)O)ccc12
inactive: [1] 103% | [2] 99% | [3] 98.9% | [4] 107% | [5] 114% | [6] 95.1% | [7] 104% | [8] 99.8% | [9] 107% | [10] 101% | [11] 98.9% | [12] 110% | [13] 99.9% | [14] 97.2% | [15] 97.6% | [16] 100% | [17] 108%

COc1ccc(N)c(S)c1
inactive: [1] 103% | [2] 95.9% | [3] 90.6% | [4] 104% | [5] 96% | [6] 85% | [7] 94.9% | [8] 110% | [9] 102% | [10] 98.4% | [11] 89.5% | [12] 106% | [13] 93.6% | [14] 94.4% | [15] 92.5% | [16] 103% | [17] 105%

Cc1ccn2cc(Cc3cc(=O)oc4c3ccc3ccccc34)c(=O)nc2c1
inactive: [1] 92.7% | [2] 93.3% | [3] 100% | [4] 102% | [5] 101% | [6] 90.1% | [7] 97% | [8] 104% | [9] 95.2% | [10] 105% | [11] 85.8% | [12] 104% | [13] 103% | [14] 93.8% | [15] 101% | [16] 100% | [17] 101%

CCOC(=O)C(C)(CSSCC(C)(NC(=O)c1ccc2ccccc2c1)C(=O)OCC)NC(=O)c1ccc2ccccc2c1 (centres undefined)
inactive: [1] 61.2% | [2] 93.4% | [3] 90.6% | [4] 127% | [5] 104% | [6] 107% | [7] 93.3% | [8] 110% | [9] 118% | [10] 105% | [11] 86.6% | [12] 96.3% | [13] 96.5% | [14] 92.2% | [15] 47% | [16] 119% | [17] 107%

Cc1cc(Nc2ccc(Cl)c(Cl)c2)nc(N)n1
inactive: [1] 78% | [2] 80.9% | [3] 107% | [4] 105% | [5] 92.8% | [6] 105% | [7] 114% | [8] 98.9% | [9] 92.6% | [10] 98.3% | [11] 79.5% | [12] 98.3% | [13] 97.7% | [14] 84.4% | [15] 86.4% | [16] 113% | [17] 91.3%

O=C(O)c1ccc(-n2cc(/C=N/Nc3ccc(Cl)cc3)c(-c3ccc(F)c(F)c3)n2)cc1
inactive: [1] 68.9% | [2] 24% | [3] 86.6% | [4] 83.7% | [5] 80.3% | [6] 100% | [7] 79.2% | [8] 75.2% | [9] 84.5% | [10] 73.1% | [11] 65.9% | [12] 86.5% | [13] 61.3% | [14] 46.5% | [15] 47.5% | [16] 82.6% | [17] 69.2%

c1nc(SC2=NCCN2)c2[nH]cnc2n1
inactive: [1] 22% | [2] 29.2% | [3] 41% | [4] 48.5% | [5] 61.7% | [7] 64% | [8] 30.8% | [9] 79.4% | [10] 22.5% | [11] 21.8% | [12] 24% | [13] 58.5% | [14] 14% | [15] 37% | [16] 32.8% | [17] 47.2%
active: [6] 8.1%

Fc1ccc(Nc2ncnc3ccc(-c4cn[nH]c4)cc23)cc1Cl
active: [1] 0.823% | [6] -11.6% | [7] 5.6% | [11] -20.2%
inactive: [2] 38.9% | [3] 44.1% | [4] 75.7% | [5] 55.5% | [8] 50.6% | [9] 31.4% | [10] 51.6% | [12] 79.8% | [13] 78.1% | [14] 23.3% | [15] 51.2% | [16] 85% | [17] 67.1%

O=C(O)c1ccccc1C(=O)c1ccc(I)cc1
inactive: [1] 101% | [2] 97.7% | [3] 107% | [4] 107% | [5] 109% | [6] 96.4% | [7] 98.4% | [8] 107% | [9] 104% | [10] 97.5% | [11] 83.1% | [12] 107% | [13] 97.4% | [14] 92.1% | [15] 99.9% | [16] 102% | [17] 106%

CN(C)CCCOc1c(Br)cc(/C=C/C(=O)N(C)CCc2cc(Br)c(OCCCN(C)C)c(Br)c2)cc1Br
active: [1] -34.5% | [2] -23.6%
inactive: [3] 30.7% | [4] 79.1% | [5] 79.7% | [6] 102% | [7] 48.2% | [8] 75.7% | [9] 75.7% | [10] 56.6% | [11] 92.8% | [12] 19.8% | [13] 32% | [14] 32.5% | [15] 12.1% | [16] 73% | [17] 47.7%

CCn1cc(C(=O)O)c(=O)c2cc(F)c(N3CCN(CC(=O)Nc4ccc(C(C)=O)cc4)CC3)cc21
inactive: [1] 91.9% | [2] 106% | [3] 100% | [4] 107% | [5] 113% | [6] 99.9% | [7] 102% | [8] 111% | [9] 101% | [10] 97.1% | [11] 92% | [12] 102% | [13] 103% | [14] 99.1% | [15] 104% | [16] 96.2% | [17] 97.4%

CCC(N)(C(=O)O)c1ccc(F)cc1 (centres undefined)
inactive: [1] 105% | [2] 98.4% | [3] 101% | [4] 111% | [5] 117% | [6] 113% | [7] 109% | [8] 99.9% | [9] 111% | [10] 106% | [11] 111% | [12] 105% | [13] 110% | [14] 93.5% | [15] 91.3% | [16] 95.4% | [17] 105%

Cc1cccc(NCS(=O)(=O)O)c1
inactive: [1] 107% | [2] 102% | [3] 88.6% | [4] 107% | [5] 109% | [6] 97.4% | [7] 102% | [8] 116% | [9] 104% | [10] 105% | [11] 94.1% | [12] 108% | [13] 101% | [14] 95.1% | [15] 102% | [16] 96.9% | [17] 112%

O=C(Nc1ccc(-n2ccc3c(NC(=O)c4ccccc4)nccc32)cc1)c1ccc(Cl)c(C(F)(F)F)c1
inactive: [3] 23% | [4] 62.9% | [5] 88.5% | [6] 53.9% | [7] 36% | [8] 22.9% | [10] 22.9% | [11] 62.3% | [18] 37.6% | [12] 11.6% | [16] 19.7%
active: [1] -28.7% | [2] -17.3% | [13] -45.8% | [14] -62.6% | [15] -92.4% | [17] -3.15%

CCNC(=O)Oc1ccc(/C(=C(/CC)Cc2ccccc2)c2ccc(OCCN3CCOCC3)cc2)cc1
inactive: [1] 29.2% | [2] 16% | [3] 57.8% | [4] 94.8% | [5] 45.9% | [6] 75.5% | [7] 59.4% | [8] 50.8% | [10] 49.4% | [11] 20.5% | [18] 69.9% | [12] 49.9% | [13] 59.3% | [14] 22.5% | [15] 41.6% | [16] 79.5% | [17] 37.3%

O=C(Nc1cccc(-n2ccc3c(NC(=O)c4ccccc4)ncnc32)c1)Nc1ccc(Cl)c(C(F)(F)F)c1
active: [12] -7.53%
inactive: [1] 17.7% | [2] 16.2% | [3] 25.9% | [4] 48.1% | [5] 64.4% | [6] 52.2% | [7] 32.5% | [8] 26.1% | [10] 34.8% | [11] 21.6% | [18] 45.9% | [13] 41.3% | [14] 20% | [15] 17% | [16] 40.8% | [17] 12.5%

Cc1ccccc1C[P+](c1ccccc1)(c1ccccc1)c1ccccc1
inactive: [1] 22.2% | [2] 10% | [3] 18.7% | [4] 55.2% | [6] 42.6% | [7] 20% | [10] 114% | [11] 26% | [18] 29.6% | [12] 14.6% | [13] 22.8% | [14] 10.8% | [15] 15.7% | [16] 12.2% | [17] 14.5%
active: [5] 3.27% | [8] 1.98%
